Source: PubChem BioAssay
Only some compounds are listed: those with a hit (about 2.2% of all), similar ones and a draw of the others.
NTR1 ag: activates human neurotensin receptor 1; P30989; NTR1-U2OS beta-arrestin-GFP spot imaging, agonist mode; activation, % at 20 µM; 330,000 tested, 0.17% active; AID 493036;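 active = activation at or above 40% of the spot to cytoplasm intensity ratio, with at least 20 cells analyzed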
ANO1 block: blocks the mouse calcium-activated chloride channel TMEM16A | Q8BHY3 | HEK293 TMEM16A/YFP iodide influx fluorescence, ionomycin | normalized B-score (activity score, 25-100; higher = stronger inhibition) at 10 µM | 310,000 tested, 1.2% active | AID 588511;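 active = ratio plate-corrected score three or more library SD toward inhibition, starting fluorescence score within five deviations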;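 also: score derived from kinetic fluorescence span divided by baseline fluorescence per well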
CHO-K1 Ca antag: M1 antagonist counterscreen hit in parental CHO-K1 cells | ATP-induced calcium, Fluo-8 fluorescence | inhibition, % at 3 µM | 360,000 tested, 0.6% active | AID 602250;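 active = inhibition above a per-plate cutoff, the plate's mean sample inhibition plus 3 SD, cut at about 24% in these data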
TMEM16A act: activates or potentiates the mouse TMEM16A chloride channel; Q8BHY3; HEK293 TMEM16A/YFP-H148Q/I152L, iodide quench fluorescence; active compounds read low; B-score at 10 µM; 340,000 tested, 0.3% active;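 active = fluorescence-ratio B-score plate-corrected deviation score at least 3 library SD below zero, with starting fluorescence score within 5 deviations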;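 also: channel opened by trigger with iodide after compound preincubation; score built on the fluorescence ratio of max minus min over baseline; more negative score means more quench and so TMEM16A activation or potentiation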
CHO-K1 Ca ag: nonselective activator or artifact in parental CHO-K1 cells | Fluo-8 calcium fluorescence; scaled to maximal ATP response, vehicle zero | activation, % at 3 µM | 360,000 tested, 0.48% active; in the data active = activation above about 15%;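 also: untransfected CHO-K1 host cells lacking M1 receptor as counterscreen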
CHO-K1 Ca PAM: counter-screen for M1 PAMs: effect in parental CHO-K1 cells; ATP EC20, Fluo-8 calcium fluorescence; 0% at ATP EC20, 100% at ATP max; activation, % at 3 µM; 360,000 tested, 0.02% active;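 active = activation above the run cutoff, the mean activation of all test compounds plus 3 SD, cut at about 40% in these data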;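 also: peak over basal fluorescence ratio in a 140 s read after ATP addition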
NTR1 ag conf: NTR1 (human) agonism, confirmed; activation, % at 20 µM; 480 tested, 38% active; shares compounds with NTR1 ag; NTR1-U2OS beta-arrestin-GFP translocation imaging;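 active = mean activation at 20 µM of at least 40%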
Large screens that a line does not name were inactive (follow-up assays come after a bar, where shown); ! = not confirmed by another sample.

Cc1cc(C)c2cc(C#N)c(NCCCN)nc2c1	none (no result: NTR1 ag, ANO1 block, TMEM16A act)
CC(C)(C)OC(=O)COc1cc(OCC(=O)OC(C)(C)C)c2c(=O)cc(-c3ccccc3)oc2c1	NTR1 ag 53, ANO1 block 100 | NTR1 ag conf inactive
CCOC(=O)c1ccc(NC(=O)c2ccc(C)c(S(=O)(=O)N3CCOCC3)c2)cc1	NTR1 ag 52, CHO-K1 Ca antag 30 | NTR1 ag conf 70
COC(=O)[C@@]1(Cc2ccc(F)cc2)[C@H]2c3cc(C(=O)N4CCCC4)n(CC4CC4)c3C[C@H]2CN1C(=O)c1ccccc1	none (no result: NTR1 ag, ANO1 block, TMEM16A act)
CC1=C(C(=O)N2CCOCC2)CC(CC(=O)NCc2cccc3ccccc23)C(=O)N1Cc1ccc(C(C)(C)C)cc1 (stereo not given)	none (no result: NTR1 ag, ANO1 block, TMEM16A act)
COc1ccc([C@H]2Oc3cc(O)cc(O)c3C(=O)C2[C@@H]2C(=O)c3c(O)cc(O)cc3O[C@@H]2c2ccc(OC)cc2)cc1 (stereo not given in full)	NTR1 ag 50, ANO1 block 100 (no result: CHO-K1 Ca antag, TMEM16A act, CHO-K1 Ca ag, CHO-K1 Ca PAM) | NTR1 ag conf inactive
CC(C)C[C@H]1CN(CCCC[C@@H]2CNC(=O)C(=O)N2CCc2ccccc2)C(=O)C(=O)N1CCC1CCCCC1	none (no result: NTR1 ag, ANO1 block, TMEM16A act)
Oc1ccc(C2=NN(c3ccccc3)C(c3ccc(F)cc3)C2)cc1 (stereo not given)	NTR1 ag 61 | NTR1 ag conf inactive
COc1ccc(CCNc2ccc(C(CC(N)=O)NC(=O)Cc3cccc4ccccc34)cc2[N+](=O)[O-])cc1 (stereo not given)	NTR1 ag 48 | NTR1 ag conf inactive
COc1ccc(Cn2c(SCc3ccc(C)cc3)nc3cc(OC)c(OC)cc3c2=N)cc1Cl	NTR1 ag 54 | NTR1 ag conf 64
CC(C)(C)C1CCc2c(sc(NC(=O)CSc3ncn[nH]3)c2C#N)C1 (stereo not given)	NTR1 ag 41 | NTR1 ag conf inactive
CC(CCc1ccccc1)NC(=O)COC(=O)c1ccc(S(C)(=O)=O)c([N+](=O)[O-])c1 (stereo not given)	NTR1 ag 42 | NTR1 ag conf 79
CC(C)OC(=O)N(C)C[C@@H]1OCc2cn(nn2)CCCC(=O)N([C@@H](C)CO)C[C@H]1C	none (no result: NTR1 ag, ANO1 block, TMEM16A act)
COC(=O)c1c(NC(=O)C2COc3ccccc3O2)sc2c1CCN(C(=O)OC)C2 (stereo not given)	none (no result: NTR1 ag, ANO1 block, TMEM16A act)
COCCCn1c(SCc2cccc(C(F)(F)F)c2)nc2cc(OC)c(OC)cc2c1=N	NTR1 ag 60 | NTR1 ag conf inactive
CC1(C(=O)NS(=O)(=O)C2CC2)CCCN(C(=O)c2ccc(C(F)(F)F)cc2)C1 (stereo not given)	none (no result: NTR1 ag, ANO1 block, TMEM16A act)
CCc1ccc(NC(=O)COc2ccc(/C=C(/C#N)c3nc4ccccc4[nH]3)cc2OC)cc1	NTR1 ag 52 | NTR1 ag conf inactive
Cc1cc(=O)[nH]c2ccc(Cl)cc12	none
O=C(Cc1cccs1)Nc1nc(-c2ccc(F)c(F)c2)cs1	NTR1 ag 52 | NTR1 ag conf inactive
COc1cc2c3nnc(-c4ccc(F)cc4)c-3cn(Cc3ccc(C)cc3)c2cc1OC	NTR1 ag 112 | NTR1 ag conf 96
CN1CCC(N2CCN(C3CN(Cc4ccc(F)cc4)S(=O)(=O)C3)CC2)CC1 (stereo not given)	none (no result: NTR1 ag, ANO1 block, TMEM16A act)
COC(=O)c1ccc2c(c1)C(C)(C)C(/C=C/c1ccccc1O)=[N+]2C	NTR1 ag 50 | NTR1 ag conf 51
c1ccc(N2CCCCC2)c(Nc2nc3ccccc3n3cnnc23)c1	NTR1 ag 40 | NTR1 ag conf inactive
CSCc1ccc(C(=O)OCC(=O)NC2CCCC2)o1	none (no result: NTR1 ag, ANO1 block, TMEM16A act)
CC(=NNC(=O)COc1cccc(C)c1)c1cccnc1	none (no result: ANO1 block)
O=C(NCCN1CCOCC1)C1CCC(=O)N1Cc1ccccc1Cl (stereo not given)	none
C[C@H]1COC(=O)[C@@H](Cc2ccc(F)cc2)C/C=C\C[C@@H](CC(=O)N[C@@H](CO)Cc2ccccc2)C(=O)N1	none (no result: ANO1 block)
O=C1NC[C@H](CCCCN2CCN(CCc3ccc(O)cc3)C(=O)C2=O)N(CCC2CCCCC2)C1=O	none (no result: NTR1 ag, ANO1 block, TMEM16A act)
CCOC(=O)c1c(CSc2ccc(C)cc2)oc2ccc(O)cc12	NTR1 ag 45 | NTR1 ag conf inactive
Cc1ccccc1-c1cc2nc(NCCN3CCCC3)n(C)c(=O)c2s1	none (no result: NTR1 ag, ANO1 block, TMEM16A act)
CCCCNc1c(-c2cccc(-c3cc(C(C)=O)cs3)c2)nc2ccc(C)cn12	NTR1 ag 41 | NTR1 ag conf inactive
O=[N+]([O-])c1ccc(Nc2c3ccccc3nc3ccccc23)cc1	NTR1 ag 44 (no result: ANO1 block) | NTR1 ag conf inactive
C=CCn1c(=O)c(C(=O)Nc2cc(C)ccn2)c(O)c2ccccc21	none
O=C1NC[C@@H](CCCCN2CCN(CCc3ccccc3)C(=O)C2=O)N(CCC2CCCCC2)C1=O	none (no result: NTR1 ag, ANO1 block, TMEM16A act)
CC(=O)Nc1ccc(-c2nnc(SCC(=O)Nc3ccc4c(c3)oc3ccccc34)n2C)cc1	none
COc1ccc(C(=O)/C=C2/C(=O)Nc3ccccc32)c(OC)c1	NTR1 ag 52 | NTR1 ag conf 49
COc1ccc(C2CC(c3ccccc3)=NN2c2ccc(C(N)=O)cc2)cc1 (stereo not given)	NTR1 ag 41 | NTR1 ag conf inactive
Clc1ccc(CN2CCc3c([nH]c4ccccc34)C2)cc1Cl	NTR1 ag 65 | NTR1 ag conf inactive
CC(C)Oc1cc(F)ccc1-c1cc(C(=O)Nc2cccc(C(F)(F)F)c2)[nH]n1	none (no result: NTR1 ag, ANO1 block, TMEM16A act)
CCOC(=O)c1c(C)[nH]c(C(=O)OCC(=O)Nc2sccc2C(N)=O)c1C	NTR1 ag 44, ANO1 block 100, CHO-K1 Ca ag 17 | NTR1 ag conf 41
O=C(/C=C\c1ccccc1)NCC(=O)N/N=C/c1ccc(O)cc1O	NTR1 ag 66 | NTR1 ag conf 55
N=c1c(C(=O)NCCc2ccccc2)cc2c(=O)n3ccccc3nc2n1Cc1ccco1	NTR1 ag 43 | NTR1 ag conf inactive
CNC(=O)c1cc(Oc2ccc(NC(=O)Nc3ccc(Cl)c(C(F)(F)F)c3)cc2)ccn1	NTR1 ag 43 (no result: ANO1 block) | NTR1 ag conf 48
COc1ccc(Cn2c(-c3ccc(C)cc3)nc3c(c(=O)c4ccccc4n3C)c2=O)cc1	NTR1 ag 41 | NTR1 ag conf inactive
O=c1ccc2nc3ccccc3sc-2c1	none (no result: NTR1 ag, ANO1 block, TMEM16A act)
Cc1ccc(-c2csc(-c3c[nH]c4ccccc34)n2)c(C)c1	NTR1 ag 46 | NTR1 ag conf inactive
COc1cc(C(=O)Oc2cc(C)cc(C)c2)cc(OC)c1OC	none
CCCCCCCCCCOC(=O)Cn1c(COc2ccc(OC)cc2)[n+](C)c2ccccc21	NTR1 ag 50, ANO1 block 25! | NTR1 ag conf 65
CCc1ccc(-c2cn(-c3nc(C)cc(C)n3)c(=N)o2)cc1	NTR1 ag 46 | NTR1 ag conf inactive
CC(OC(=O)c1ccc(NC(=O)CC#N)cc1)C(=O)Nc1ccc(Oc2ccccc2)cc1 (stereo not given)	none
